In PubChem BioAssay (EPA / NIEHS):
Records with an inconclusive call do not appear. Calls of active or inactive are those of the source. How the source made its calls, unless noted: active means hit-call score of the fitted dose curve at least 0.9, where 1 is the maximum; inactive means score below 0.9.

Assays:
[1] = target: Glucocorticoid receptor (Homo sapiens) (UniProt P04150); test: ATG_GR_TRANS: Attagene TRANS-FACTORIAL HepG2 Assay for human Glucocorticoid Receptor (GR) (AID 2282978; active means hit-call score of the fitted dose curve at least 0.9, where 1 is the maximum;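 further: activators score as hits since higher reporter transcript over DMSO is fitted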); settings: HepG2 Attagene TRANS GR reporter, mRNA transcription
Sequence of Glucocorticoid receptor (Homo sapiens) (P04150 whole entry, looked up, the tested form may be a part): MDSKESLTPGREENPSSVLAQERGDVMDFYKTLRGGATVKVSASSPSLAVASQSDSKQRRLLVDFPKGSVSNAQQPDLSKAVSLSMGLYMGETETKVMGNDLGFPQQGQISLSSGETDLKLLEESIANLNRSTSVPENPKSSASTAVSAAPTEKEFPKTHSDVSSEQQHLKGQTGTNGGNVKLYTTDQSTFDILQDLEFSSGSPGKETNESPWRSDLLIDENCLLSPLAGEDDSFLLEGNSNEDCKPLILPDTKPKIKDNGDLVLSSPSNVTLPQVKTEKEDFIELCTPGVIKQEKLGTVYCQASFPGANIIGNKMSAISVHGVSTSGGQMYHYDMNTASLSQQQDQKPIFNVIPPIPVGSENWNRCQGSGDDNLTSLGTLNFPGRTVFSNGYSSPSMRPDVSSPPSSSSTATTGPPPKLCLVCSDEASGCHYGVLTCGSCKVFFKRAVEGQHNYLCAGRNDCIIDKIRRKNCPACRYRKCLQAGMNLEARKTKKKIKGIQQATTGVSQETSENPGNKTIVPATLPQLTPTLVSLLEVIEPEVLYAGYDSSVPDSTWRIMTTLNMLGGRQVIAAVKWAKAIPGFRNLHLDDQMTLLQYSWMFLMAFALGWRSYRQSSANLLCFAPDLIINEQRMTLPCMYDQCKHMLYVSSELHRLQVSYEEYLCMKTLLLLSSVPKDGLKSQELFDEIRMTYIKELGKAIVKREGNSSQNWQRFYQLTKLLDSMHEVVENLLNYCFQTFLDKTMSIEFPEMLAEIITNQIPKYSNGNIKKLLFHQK
Procedure, shortened: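 Transiently transfected HepG2 cells express chimeric NR-GAL4 proteins acting on GAL4-UAS reporter units. Compounds are applied for 24 h. mRNA induction over DMSO is measured by capillary electrophoresis.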

[2] = target: Bile acid receptor (Homo sapiens) (UniProt Q96RI1); test: ATG_FXR_TRANS: Attagene TRANS-FACTORIAL HepG2 Assay for Farnesoid X Receptor (FXR) (AID 2282979; active means hit-call score of the fitted dose curve at least 0.9, where 1 is the maximum;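 further: hits raise reporter mRNA above DMSO so AC50 marks FXR activation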); settings: HepG2 Attagene TRANS FXR-GAL4 reporter transcription
Sequence of Bile acid receptor (Homo sapiens) (Q96RI1 whole entry, looked up, the tested form may be a part): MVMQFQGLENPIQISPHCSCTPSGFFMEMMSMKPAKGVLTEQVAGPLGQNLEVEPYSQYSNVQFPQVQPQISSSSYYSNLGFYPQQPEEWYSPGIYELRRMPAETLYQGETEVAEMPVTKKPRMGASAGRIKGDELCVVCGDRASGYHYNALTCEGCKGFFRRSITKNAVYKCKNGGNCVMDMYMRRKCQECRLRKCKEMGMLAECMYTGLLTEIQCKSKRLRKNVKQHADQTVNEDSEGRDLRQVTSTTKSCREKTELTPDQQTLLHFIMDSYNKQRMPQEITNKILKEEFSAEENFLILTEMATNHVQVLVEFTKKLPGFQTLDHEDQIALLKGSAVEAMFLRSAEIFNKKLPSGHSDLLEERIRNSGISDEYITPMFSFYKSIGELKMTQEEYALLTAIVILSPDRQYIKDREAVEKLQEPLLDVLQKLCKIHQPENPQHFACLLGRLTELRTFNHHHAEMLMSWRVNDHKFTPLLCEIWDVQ
Procedure, shortened: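 Read-out: fluorescent reporter transcripts quantified by capillary electrophoresis after RT-PCR of total RNA. Source cells were HepG2 transiently carrying chimeric NR-GAL4 plus GAL4-UAS reporter units, dosed 24 h. Activity fitted upward relative to DMSO baseline.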

[3] = target: Oxysterols receptor LXR-beta (Homo sapiens) (UniProt P55055); test: ATG_LXRb_TRANS: Attagene TRANS-FACTORIAL HepG2 Assay for human Liver X Receptor beta (LXRb) (AID 2282981; active means hit-call score of the fitted dose curve at least 0.9, where 1 is the maximum); settings: HepG2 Attagene TRANS GAL4-LXRb reporter, mRNA
Sequence of Oxysterols receptor LXR-beta (Homo sapiens) (P55055 whole entry, looked up, the tested form may be a part): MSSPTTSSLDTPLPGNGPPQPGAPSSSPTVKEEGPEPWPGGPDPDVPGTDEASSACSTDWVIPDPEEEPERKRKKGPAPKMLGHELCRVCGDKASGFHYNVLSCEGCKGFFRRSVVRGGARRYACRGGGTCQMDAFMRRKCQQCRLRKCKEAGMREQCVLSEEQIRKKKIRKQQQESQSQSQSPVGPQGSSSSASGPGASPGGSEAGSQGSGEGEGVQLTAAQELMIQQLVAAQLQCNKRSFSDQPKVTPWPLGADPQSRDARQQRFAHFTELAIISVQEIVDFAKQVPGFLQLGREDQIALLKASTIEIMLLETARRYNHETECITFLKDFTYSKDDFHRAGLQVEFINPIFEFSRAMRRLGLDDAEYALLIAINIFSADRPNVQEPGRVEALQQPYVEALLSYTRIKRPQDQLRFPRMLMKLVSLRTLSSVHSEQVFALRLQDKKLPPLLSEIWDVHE
Procedure, shortened: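 Gain-of-signal mRNA reporter endpoint, DMSO as negative control. Transiently transfected HepG2 cells carrying the NR-Gal4 chimera and GAL4-UAS reporter units were treated 24 h; transcripts quantified by RT-PCR and capillary electrophoresis fluorescence.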

[4] = target: Hepatocyte nuclear factor 4-alpha (Homo sapiens) (UniProt P41235); test: ATG_HNF4a_TRANS: Attagene TRANS-FACTORIAL HepG2 Assay for human Hepatocyte Nuclear Factor 4 alpha (HNF4a) (AID 2282982; active means hit-call score of the fitted dose curve at least 0.9, where 1 is the maximum); settings: HepG2 HNF4a transactivation reporter, mRNA readout
Sequence of Hepatocyte nuclear factor 4-alpha (Homo sapiens) (P41235 whole entry, looked up, the tested form may be a part): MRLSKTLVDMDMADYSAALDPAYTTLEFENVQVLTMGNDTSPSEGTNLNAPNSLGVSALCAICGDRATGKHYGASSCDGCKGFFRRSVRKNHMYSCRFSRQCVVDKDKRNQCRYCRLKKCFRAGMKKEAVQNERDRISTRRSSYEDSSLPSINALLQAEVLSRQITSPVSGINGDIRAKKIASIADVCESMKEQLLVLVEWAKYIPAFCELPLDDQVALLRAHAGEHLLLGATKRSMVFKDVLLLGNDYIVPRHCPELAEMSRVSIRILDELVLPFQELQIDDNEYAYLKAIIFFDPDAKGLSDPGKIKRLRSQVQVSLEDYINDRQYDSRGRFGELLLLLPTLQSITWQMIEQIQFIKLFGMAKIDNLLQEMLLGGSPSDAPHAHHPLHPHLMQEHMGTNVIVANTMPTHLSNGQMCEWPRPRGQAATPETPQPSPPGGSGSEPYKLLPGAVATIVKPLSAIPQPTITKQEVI
Procedure, shortened: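 Gain-of-signal mRNA induction, relative to DMSO vehicle, was read after 24 h compound treatment of HepG2 cells bearing transfected GAL4-UAS reporters. Detection used RT-PCR, 6-FAM primer extension and capillary electrophoresis.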

[5] = target: Transcriptional activator Myb (Homo sapiens) (UniProt P10242); test: ATG_Myb_CIS: Attagene CIS-FACTORIAL HepG2 Assay for human Myeloblastosis (Myb) Proto-Oncogene Transcription Factor (AID 2282986); settings: HepG2 Attagene CIS-FACTORIAL Myb reporter transcription; actives raise or lower the signal
Sequence of Transcriptional activator Myb (Homo sapiens) (P10242 whole entry, looked up): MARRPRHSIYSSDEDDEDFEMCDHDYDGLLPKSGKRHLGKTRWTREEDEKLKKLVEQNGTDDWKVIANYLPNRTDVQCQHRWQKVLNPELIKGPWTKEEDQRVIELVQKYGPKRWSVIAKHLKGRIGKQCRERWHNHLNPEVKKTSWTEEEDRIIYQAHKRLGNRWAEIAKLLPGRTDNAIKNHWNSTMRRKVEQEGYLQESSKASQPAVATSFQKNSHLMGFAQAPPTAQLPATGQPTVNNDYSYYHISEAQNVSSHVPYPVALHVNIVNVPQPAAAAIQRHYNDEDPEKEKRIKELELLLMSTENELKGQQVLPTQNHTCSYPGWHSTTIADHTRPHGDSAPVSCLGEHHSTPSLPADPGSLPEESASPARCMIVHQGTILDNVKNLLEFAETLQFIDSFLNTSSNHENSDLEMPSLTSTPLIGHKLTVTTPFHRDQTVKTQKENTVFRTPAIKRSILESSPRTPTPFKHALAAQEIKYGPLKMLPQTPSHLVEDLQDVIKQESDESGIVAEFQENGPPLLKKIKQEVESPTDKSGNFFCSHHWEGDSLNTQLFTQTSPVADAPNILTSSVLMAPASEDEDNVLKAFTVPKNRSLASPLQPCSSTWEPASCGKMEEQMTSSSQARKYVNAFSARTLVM
Procedure, shortened: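 Using HepG2 liver cells bearing transiently transfected cis-promoter reporter constructs, the assay measures induction or loss of reporter mRNA after 24 hours of dosing. Detection used fluorescently labeled RT-PCR products separated by capillary electrophoresis.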

[6] = target: Nuclear respiratory factor 1 (Homo sapiens) (UniProt Q16656); test: ATG_NRF1_CIS: Attagene CIS-FACTORIAL HepG2 Assay for human Nuclear Respiratory Factor 1 (NRF1) Orphan Gene (AID 2282987); settings: HepG2 NRF1 cis-element reporter, Attagene multiplex; actives raise or lower the signal
Sequence of Nuclear respiratory factor 1 (Homo sapiens) (Q16656 whole entry, looked up): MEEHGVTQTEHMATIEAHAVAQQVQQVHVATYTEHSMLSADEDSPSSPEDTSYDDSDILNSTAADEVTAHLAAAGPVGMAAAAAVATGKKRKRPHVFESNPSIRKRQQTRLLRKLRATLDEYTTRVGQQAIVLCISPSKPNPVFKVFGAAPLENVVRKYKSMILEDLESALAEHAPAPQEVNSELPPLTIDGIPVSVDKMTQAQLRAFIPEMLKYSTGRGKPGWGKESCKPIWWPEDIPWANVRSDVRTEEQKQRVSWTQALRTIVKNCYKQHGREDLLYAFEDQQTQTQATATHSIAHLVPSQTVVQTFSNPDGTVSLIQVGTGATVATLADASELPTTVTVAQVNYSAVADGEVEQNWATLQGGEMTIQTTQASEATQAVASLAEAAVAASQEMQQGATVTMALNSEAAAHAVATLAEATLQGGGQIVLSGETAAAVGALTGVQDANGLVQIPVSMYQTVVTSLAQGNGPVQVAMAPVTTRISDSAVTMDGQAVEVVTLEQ
Procedure, shortened: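 Reporter mRNA induction or loss in HepG2 cells after 24 h dosing; cis-regulated reporter constructs report endogenous transcription-factor activity. Quantified by RT-PCR/capillary electrophoresis fluorescence, DMSO-referenced.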

[7] = ATG_NFI_CIS: Attagene CIS-FACTORIAL HepG2 Assay for human Nuclear Factor I (NFI) (AID 2282989); settings: HepG2 cis-regulatory reporter, NFI response element transcription; actives raise or lower the signal
Procedure, shortened: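 Multiplexed cis-reporter system in human HepG2 cells reports native TF activity as reporter mRNA induction 24 h post-dose. Fragments labelled with 6-FAM, HpaI-digested and resolved by capillary electrophoresis; activity fitted both directions versus DMSO.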

[8] = target: Myc proto-oncogene protein (Homo sapiens) (UniProt P01106); test: ATG_Myc_CIS: Attagene CIS-FACTORIAL HepG2 Assay for human Myelocytomatosis (Myc) Proto-Oncogene Transcription Factor (AID 2282990); settings: HepG2, Attagene cis-reporter transcription factor activity; actives raise or lower the signal
Sequence of Myc proto-oncogene protein (Homo sapiens) (P01106 whole entry, looked up): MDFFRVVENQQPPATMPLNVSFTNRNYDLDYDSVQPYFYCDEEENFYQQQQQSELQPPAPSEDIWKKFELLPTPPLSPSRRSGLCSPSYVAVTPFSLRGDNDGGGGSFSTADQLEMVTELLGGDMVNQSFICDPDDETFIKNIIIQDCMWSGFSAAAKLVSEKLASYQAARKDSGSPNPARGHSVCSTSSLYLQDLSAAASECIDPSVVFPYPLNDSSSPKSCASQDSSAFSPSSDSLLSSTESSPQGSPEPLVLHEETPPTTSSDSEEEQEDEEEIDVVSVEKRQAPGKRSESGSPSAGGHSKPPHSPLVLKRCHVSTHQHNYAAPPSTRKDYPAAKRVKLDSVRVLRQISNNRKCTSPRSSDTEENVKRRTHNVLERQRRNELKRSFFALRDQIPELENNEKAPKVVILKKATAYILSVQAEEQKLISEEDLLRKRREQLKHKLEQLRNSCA
Procedure, shortened: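 Transiently transfected HepG2 cells bearing cis-promoter reporter units for endogenous transcription factors; 24 h exposure. Reporter mRNA measured by RT-PCR, 6-FAM primer extension, HpaI cut and capillary electrophoresis; bidirectional fit relative to DMSO.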

[9] = ATG_NRF2_ARE_CIS: Attagene CIS-FACTORIAL HepG2 Assay for human Nuclear Factor Erythroid 2 Related Factor 2 (NFR2) response to Antioxidant Response Elements (ARE) (AID 2282992); settings: HepG2 Attagene ARE/NRF2 reporter, transcription factor activity; actives raise or lower the signal;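 on AC50: reporter mRNA level measured by RT-PCR and capillary electrophoresis fluorescence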
Procedure, shortened: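 HepG2 cells transiently transfected with multiplexed cis-regulated reporter transcription units measure endogenous transcription factor activity. Reporter mRNA at 24 h is quantified by RT-PCR, fluorescent labelling and capillary electrophoresis, with bidirectional fitting relative to DMSO.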

[10] = ATG_Oct_MLP_CIS: Attagene CIS-FACTORIAL HepG2 Assay for human Octamer-Binding Transcription Factor (Oct) (AID 2282993); settings: HepG2 Attagene cis-factorial Oct reporter, mRNA; actives raise or lower the signal
Procedure, shortened: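 After 24 h compound exposure, transfected HepG2 cells were lysed for total RNA; reporter-specific cDNA was PCR-amplified, fluorescently labelled and sized by capillary electrophoresis. Bidirectional curve fitting used DMSO as baseline.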

[11] = BSK_3C_TissueFactor: BioMAP Diversity Plus: 3C Assay for Tissue Factor Biomarker Activity (AID 2282997); settings: BioMAP 3C HUVEC, tissue factor biomarker readout; actives raise or lower the signal
Procedure, shortened: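 Human vascular primary cells (umbilical vein endothelium) received test chemical; Tissue Factor was determined by ELISA at 24 h, and both gain and loss of signal versus DMSO were fitted.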

[12] = BSK_3C_uPAR: BioMAP Diversity Plus: 3C Assay for Urokinase-type plasminogen activator receptor (uPAR) Biomarker Activity (AID 2282998); settings: BioMAP 3C HUVEC, uPAR biomarker ELISA; actives raise or lower the signal
Procedure, shortened: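 Values derive from bidirectional curve fitting relative to DMSO, which served as baseline of activity. uPAR was measured by ELISA in human umbilical vein endothelial primary cultures 24 h after compound addition.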

[13] = ATG_GAL4_TRANS: Attagene TRANS-FACTORIAL HepG2 Assay for GAL4 (Internal Marker) (AID 2282976; active means hit-call score of the fitted dose curve at least 0.9, where 1 is the maximum); settings: HepG2 Attagene TRANS GAL4 internal marker reporter
Procedure, shortened: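 RT-PCR/capillary electrophoresis readout of reporter mRNA. HepG2, transient MRTU transfection (GAL4-UAS reporters), 24 h compound exposure. Background-control endpoint, positive direction vs DMSO baseline.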

[14] = target: Oxysterols receptor LXR-alpha (Homo sapiens) (UniProt Q13133); test: ATG_LXRa_TRANS: Attagene TRANS-FACTORIAL HepG2 Assay for human Liver X Receptor alpha (LXRa) (AID 2282980; active means hit-call score of the fitted dose curve at least 0.9, where 1 is the maximum); settings: HepG2 Attagene TRANS reporter, LXRa transactivation
Sequence of Oxysterols receptor LXR-alpha (Homo sapiens) (Q13133 whole entry, looked up, the tested form may be a part): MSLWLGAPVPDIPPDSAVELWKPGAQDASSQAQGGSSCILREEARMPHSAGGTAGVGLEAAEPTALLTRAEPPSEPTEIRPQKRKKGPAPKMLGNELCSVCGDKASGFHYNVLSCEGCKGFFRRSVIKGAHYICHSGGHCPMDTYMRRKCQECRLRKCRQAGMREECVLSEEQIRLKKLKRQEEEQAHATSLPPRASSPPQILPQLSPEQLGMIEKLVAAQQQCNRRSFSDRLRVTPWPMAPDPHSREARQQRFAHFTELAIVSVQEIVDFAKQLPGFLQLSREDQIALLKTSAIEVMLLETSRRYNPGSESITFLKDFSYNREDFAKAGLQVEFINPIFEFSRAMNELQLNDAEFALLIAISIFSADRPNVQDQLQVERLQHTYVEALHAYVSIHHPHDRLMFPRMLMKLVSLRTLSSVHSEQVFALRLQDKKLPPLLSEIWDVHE
Procedure, shortened: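 Read-out: reporter transcript levels by RT-PCR plus capillary electrophoresis, fluorescence intensity. Transiently transfected HepG2, exogenous NR-GAL4 chimera, GAL4-UAS reporters; 24 h compound exposure. Activity = increase over DMSO negative control.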

[15] = ATG_M_06_TRANS: Attagene TRANS-FACTORIAL HepG2 Assay for M06 Transcription Factor (Internal Marker) (AID 2282983; active means hit-call score of the fitted dose curve at least 0.9, where 1 is the maximum); settings: HepG2 Attagene TRANS M06 internal marker reporter
Procedure, shortened: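 After a 24 h chemical treatment of transfected HepG2, RNA underwent DNase I treatment, reverse transcription and reporter-specific PCR; labelled, HpaI-digested products were sized by capillary electrophoresis. Signal increase relative to DMSO defined activity.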

[16] = ATG_M_32_TRANS: Attagene TRANS-FACTORIAL HepG2 Assay for M32 Transcription Factor (Internal Marker) (AID 2282984; active means hit-call score of the fitted dose curve at least 0.9, where 1 is the maximum;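 further: transcript level of a background control reporter unit measured by RT-PCR and capillary electrophoresis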); settings: HepG2 Attagene TRANS M32 internal marker reporter
Procedure, shortened: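 Capillary electrophoresis of 6-FAM-labelled reporter fragments gives the signal; data fitted for gain over DMSO negative control. Source: HepG2 cells bearing transient multiple reporter transcription units, 24 h exposure.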

[17] = ATG_NF_kB_CIS: Attagene CIS-FACTORIAL HepG2 Assay for human Nuclear Factor Kappa B (NF-kB) (AID 2282991); settings: HepG2 Attagene cis-factorial NF-kB reporter mRNA; actives raise or lower the signal
Procedure, shortened: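 DMSO served as negative control and baseline for bidirectional curve fitting. Transiently transfected HepG2 cells were dosed for 24 h, then reporter transcripts were measured by RT-PCR with capillary electrophoresis detection.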

[18] = target: Cellular tumor antigen p53 (Homo sapiens) (UniProt P04637); test: ATG_p53_CIS: Attagene CIS-FACTORIAL HepG2 Assay for human p53 Transcription Factor (AID 2282994); settings: HepG2 p53 cis-element reporter, Attagene mRNA; actives raise or lower the signal
Procedure, shortened: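 HepG2 cells transiently transfected with multiplexed cis-regulated reporter transcription units read endogenous TF activity. After 24 h compound exposure, reporter mRNA was quantified by RT-PCR, fluorescent labelling, HpaI digestion and capillary electrophoresis; bidirectional fits versus DMSO baseline.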

[19] = target: Nuclear receptor subfamily 4 group A member 2 (Homo sapiens) (UniProt P43354); test: ATG_NURR1_TRANS: Attagene TRANS-FACTORIAL HepG2 Assay for human Nuclear Receptor Related Protein 1 (NURR1) (AID 2282985; active means hit-call score of the fitted dose curve at least 0.9, where 1 is the maximum); settings: HepG2 Attagene TRANS reporter, mRNA readout
Sequence of Nuclear receptor subfamily 4 group A member 2 (Homo sapiens) (P43354 whole entry, looked up): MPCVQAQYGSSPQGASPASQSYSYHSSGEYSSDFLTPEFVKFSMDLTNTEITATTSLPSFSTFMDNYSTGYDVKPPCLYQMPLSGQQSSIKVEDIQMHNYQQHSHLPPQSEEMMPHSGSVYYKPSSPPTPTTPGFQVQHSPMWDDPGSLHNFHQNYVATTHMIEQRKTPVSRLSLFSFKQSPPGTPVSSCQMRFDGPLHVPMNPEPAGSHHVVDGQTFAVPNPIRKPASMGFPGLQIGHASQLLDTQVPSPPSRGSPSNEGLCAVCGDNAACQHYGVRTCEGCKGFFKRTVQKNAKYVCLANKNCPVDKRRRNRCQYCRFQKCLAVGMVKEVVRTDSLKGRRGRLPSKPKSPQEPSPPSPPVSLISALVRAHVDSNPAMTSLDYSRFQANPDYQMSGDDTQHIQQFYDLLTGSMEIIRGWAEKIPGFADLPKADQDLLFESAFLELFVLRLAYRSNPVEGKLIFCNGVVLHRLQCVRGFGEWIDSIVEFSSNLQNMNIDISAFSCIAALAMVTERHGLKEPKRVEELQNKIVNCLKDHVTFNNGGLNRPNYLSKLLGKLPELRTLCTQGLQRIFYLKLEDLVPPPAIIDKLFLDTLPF
Procedure, shortened: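 HepG2 / transient MRTU transfection / 24 h compound exposure / RT-PCR + CE fluorescence of reporter mRNA / gain-of-signal vs DMSO.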

[20] = target: Estrogen-related receptor gamma (Homo sapiens) (UniProt P62508); test: ATG_ERRg_TRANS: Attagene TRANS-FACTORIAL HepG2 Assay for human Estrogen-Related Receptor gamma (ERRg) (AID 2282977; active means hit-call score of the fitted dose curve at least 0.9, where 1 is the maximum;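 further: hits increase reporter signal over DMSO so potencies reflect activators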); settings: HepG2 Attagene TRANS reporter, ERRg transactivation
Procedure, shortened: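 HepG2 cells transiently transfected with multiplexed GAL4-UAS reporter units and chimeric NR-Gal4 constructs were exposed to test chemicals for 24 h. Reporter mRNA was measured by RT-PCR, 6-FAM primer extension, HpaI digestion and capillary electrophoresis; gain-of-signal versus DMSO.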

Measured: AC50

COP(=O)(OC)OC(Br)C(Cl)(Cl)Br (stereo unspecified)
inactive: [1] | [2] | [3] | [4] | [5] | [6] | [7] | [8] | [9] | [10]
active: [11] 16.3 µM | [12] 31.7 µM

CCOP(=O)(NC(C)C)Oc1ccc(SC)c(C)c1 (stereo unspecified)
active: [9] 5.22 µM | [10] 11.2 µM
not listed: [4] | [19] | [20]
inactive: all other assays above

CCCSP(=O)(OCC)SCCC
active: [9] 40.9 µM
not listed: [4] | [5] | [13] | [15] | [16] | [17] | [18] | [20]
inactive: all other assays above

CC1(C(=O)Nc2ccc(O)c(Cl)c2Cl)CCCCC1
active: [14] 50 µM | [9] 8.84 µM | [10] 22.2 µM
not listed: [1] | [2] | [5] | [13] | [16]
inactive: all other assays above

COc1cccc(C(=O)NN(C(=O)c2cc(C)cc(C)c2)C(C)(C)C)c1C
not listed: [1] | [3] | [4] | [13] | [14] | [16] | [19]
inactive: all other assays above

CCOP(=S)(OCC)Oc1ccc2c(C)c(Cl)c(=O)oc2c1
active: [9] 2.75 µM
not listed: [2] | [4] | [13] | [17]
inactive: all other assays above

CC(C)=CC1C(C(=O)OCN2C(=O)C3=C(CCCC3)C2=O)C1(C)C (stereo unspecified)
active: [5] 50 µM | [9] 16.2 µM | [10] 35.4 µM | [11] 12.7 µM | [12] 15.5 µM
not listed: [2] | [4] | [13] | [15] | [17]
inactive: all other assays above

COP(=O)(OC)C(O)C(Cl)(Cl)Cl (stereo unspecified)
active: [3] 92.4 µM | [9] 29.9 µM | [10] 50 µM | [18] 9.92 µM
not listed: [5] | [13] | [15] | [19]
inactive: all other assays above
